Data on 40 compounds can be found in PubChem BioAssay (NCATS).

Results filed as inconclusive are left out. Calls of active or inactive are those of the source. Calls come from the whole dose curve; as a rule, active = well fitted inhibition curve with a large enough effect; inconclusive = small, poorly fitted or top-dose-only effect, or effect the other way; inactive = flat fitted curve, though single readings scatter. Peptide text beside a SMILES is read from it.

In the experiment the target is ATP-dependent 6-phosphofructokinase (Trypanosoma brucei brucei) (UniProt O15648). Briefly: qHTS Assay to Find Inhibitors of T. brucei phosphofructokinase: hit validation (AID 492961).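 Note: luminescence reports ADP formed as PFK phosphorylates fructose-6-phosphate with ATP.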 As to conditions: T. brucei PFK, ADP-Glo luminescence; series mostly up to 51.4 µM. The source says: NIH Molecular Libraries Probe Production Network [MLPCN] NIH Chemical Genomics Center [NCGC] Grant: 1 R03 MH092153-01 PI Name: Malcolm Walkinshaw, University of Edinburgh NCGC Assay Overview: Various species of the protozoan family Trypanosomatidae are responsible for a range of serious human diseases in tropical and subtropical areas of the world. […] Many of the disorders caused by trypanosomatids are fatal if left untreated, but most currently used drugs are inefficient and toxic. […] Oxidative metabolism involving the mitochondrial tricarboxylic acid cycle and oxidative phosphorylation are repressed in these parasites, and recent RNA interference (RNAi) experiments have shown that even partial depletion of certain individual glycolytic enzymes can lead to the death of cultured parasites. One such glycolytic enzyme, phosphofructokinase (PFK), catalyzes the formation of fructose-1,6-bisphosphate (F1,6BP) and ADP from fructose-6-phosphate (F6P) and ATP, and in many metabolic circumstances makes an important contribution to the control of flux through the glycolytic pathway. As a specific glycolytic target, PFK is particularly attractive as it catalyzes the first irreversible step in glycolysis, and structural and kinetic studies have shown very substantial and essential differences from corresponding host enzymes, allowing for the discovery of parasite-selective inhibitors. The goal of this screen is to find small-molecule inhibitors of T. brucei PFK using a biochemical assay that measures PFK activity as a function of ADP production. A luminescence-based assay for T. brucei PFK activity has been developed which uses luciferase to detect production of ADP. Traditional luciferase-based nucleotide detection reagents rely on ATP production as a direct substrate for the luciferase reaction; however, PFK catalyzes the transfer of a phosphate from ATP to F6P, resulting in the net depletion of ATP. To directly measure the ADP product of the PFK reaction, we used the ADP-Glo detection kit (Promega), which utilizes two separate reactions to 1) deplete all remaining uncatalyzed ATP and 2) convert all remaining ADP to ATP, which is then detected through a traditional luciferase-coupled reaction. Compounds were screened as a concentration-titration series that ranged from 57 uM to 0.7 nM.
ATP-dependent 6-phosphofructokinase (Trypanosoma brucei brucei), sequence (O15648 whole entry, looked up): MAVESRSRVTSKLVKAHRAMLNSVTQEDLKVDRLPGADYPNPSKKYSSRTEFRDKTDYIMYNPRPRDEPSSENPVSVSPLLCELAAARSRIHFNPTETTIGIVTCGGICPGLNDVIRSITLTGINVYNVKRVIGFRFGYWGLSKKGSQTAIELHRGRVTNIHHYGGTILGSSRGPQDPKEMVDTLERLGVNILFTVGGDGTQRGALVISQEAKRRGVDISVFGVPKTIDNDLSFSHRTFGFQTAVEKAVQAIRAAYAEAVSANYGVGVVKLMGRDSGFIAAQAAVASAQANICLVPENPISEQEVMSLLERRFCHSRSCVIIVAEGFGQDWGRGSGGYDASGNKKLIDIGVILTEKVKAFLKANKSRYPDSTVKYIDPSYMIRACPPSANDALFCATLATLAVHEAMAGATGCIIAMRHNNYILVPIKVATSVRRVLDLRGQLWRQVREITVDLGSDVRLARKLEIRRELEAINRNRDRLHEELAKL
NCGC Assay Protocol Summary: Substrate buffer was dispensed into white, solid 1536-well plates at 3uL/well in 0.1M triethanolamine (TEA) buffer, pH 8.0, containing final concentrations of 5 mM MgCl2, 0.01% Tween20, 0.5 mM fructose-6-phosphate (F6P) and 0.1mM ATP. Then, 23 nL of compounds or DMSO were delivered to each well using a pin tool. One uL T. brucei PFK (0.1M TEA, 0.01% Tween20, 0.1% bovine serum albumin (BSA) and 1.25nM PFK, final concentrations) was then dispensed, and plates were incubated at room temperature for 45 min. The luminescent detection reagent, ADP-Glo (Promega), was then added in two steps: the first reagent, ADP-Glo (which converts remaining uncatalyzed ATP), was added at 2.5uL/well and incubated for ten minutes at room temperature, and the second component, Kinase Detection reagent (which converts ADP to ATP as a substrate for luciferase-based luminescence), was added immediately after at 5uL/well, followed by one final ten minute room temperature incubation. The plates were measured on a ViewLux plate reader for luminescent signal using a clear filter with a one second exposure. The %Activity was determined from the corrected luminescence values. As no specific T. brucei PFK inhibitors have been identified in the literature, 1x (1.25nM) and 0x PFK enzyme controls (untreated) were included to normalize %Activity of identified inhibitors; 0x enzyme values corresponded to 100%Activity (full inhibition), while 1x PFK enzyme values were used to normalize 0%Activity (no inhibition). Concentration-response curves were fitted to the signals arising from the resulting luminescence. […]
In the case of `Cc1cc2cc3c(C)cc(=O)oc3c(C)c2o1`, the compound was called inactive.

As for `COC(=O)C1=C(C)NC(C)=C(C(=O)OCCCN2CCC(c3ccccc3)(c3ccccc3)CC2)C1c1cccc([N+](=O)[O-])c1` (stereo not given), the outcome was inactive.

In the case of `CC[C@]1(O)C[C@H]2CN(CCc3c([nH]c4ccccc34)[C@@](C(=O)OC)(c3cc4c(cc3OC)N(C=O)[C@H]3[C@@](O)(C(=O)OC)[C@H](OC(C)=O)[C@]5(CC)C=CCN6CC[C@]43[C@@H]65)C2)C1`, the call was inactive.

Regarding `O=C(NC(Cc1cc(=O)[nH]c2ccccc12)C(=O)O)c1ccc(Cl)cc1` (stereo not given), the call was inactive.

Turning to `Nc1ccn([C@@H]2O[C@H](CO)[C@@H](O)C2O)c(=O)n1` (stereo not given in full), the compound was classed as inactive.

`CN(C)CCc1c[nH]c2ccc(Cn3cncn3)cc12`: the compound was classed as inactive.

On to `Cn1c(NCCN(CCO)CCCc2ccc([N+](=O)[O-])cc2)cc(=O)n(C)c1=O`, for which the outcome was inactive.

As to `COC1=C(OC)C(=O)C(CCCCCCCCCCO)=C(C)C1=O`, the outcome was inactive.

As to `Clc1ccc(C(Cn2ccnc2)OCc2ccsc2Cl)c(Cl)c1` (stereo not given), the result was inactive.

For the compound `CCOc1cc(CC(=O)N[C@@H](CC(C)C)c2ccccc2N2CCCCC2)ccc1C(=O)O`, the compound was classed as inactive.

Take `CNC[C@H](O)c1ccc(O)c(O)c1`: the compound was called inactive.

For the compound `CCN(CC)CCOc1ccc(Cc2ccccc2)cc1`, the compound was classed as inactive.

`C=CCc1cc(OC)c(O)c(C(=O)NCCO)c1`: the compound was classed as inactive.

Take `CNC[C@@H](O)[C@@H](O)[C@H](O)[C@H](O)CO`: the outcome was inactive.

As to `Cc1cccc(C)c1OCC(=O)N[C@@H](Cc1ccccc1)[C@@H](O)C[C@H](Cc1ccccc1)NC(=O)[C@H](C(C)C)N1CCCNC1=O`, the compound was called inactive.

As for `CCCCC(CC)COC(=O)C(C#N)=C(c1ccccc1)c1ccccc1` (stereo not given), the result was inactive.

Take `C[Se]CCC(N)C(=O)O` (stereo not given): the compound was called inactive.

With `Cc1cc2c(s1)Nc1ccccc1N=C2N1CCN(C)CC1`, the call was inactive.

Take `N[C@@H](Cc1cc(I)c(Oc2cc(I)c(O)c(I)c2)c(I)c1)C(=O)O`: the result was inactive.

Turning to `CN1CCC(=C2c3ccccc3CCc3sccc32)CC1`, the call was inactive.

As for `COc1cc(OC)c(C(=O)CCCN2CCCC2)c(OC)c1`, the call was inactive.

Regarding `CC(C)[C@H](N)C(=O)OCCOCn1cnc2c(=O)[nH]c(N)nc21`, the result was inactive.

In the case of `CCCCc1ccc2nc(NC(=O)OC)[nH]c2c1`, the call was inactive.

Regarding `N=C(N)c1ccc2cc(OC(=O)c3ccc(N=C(N)N)cc3)ccc2c1`, the compound was classed as inactive.

On to `CC1(C)CCC(C)(C)c2cc(NC(=O)c3ccc(C(=O)O)cc3)ccc21`, for which the call was inactive.

On to `CC1=C(C)C(=O)C(C(CCCCCC(=O)O)c2ccccc2)=C(C)C1=O` (stereo not given), for which the outcome was inactive.

Consider `Cc1nc(Nc2ncc(C(=O)Nc3c(C)cccc3Cl)s2)cc(N2CCN(CCO)CC2)n1`, for which the outcome was inactive.

As to `CCOC(=O)c1c(C)n(C)c2ccc(O)cc12`, the outcome was inactive.

Take `O=C(OC1C[C@H]2CC[C@@H](C1)[N+]21CCCC1)C(O)(c1ccccc1)c1ccccc1` (stereo not given in full): the call was inactive.

In the case of `CC(S)C(=O)NCC(=O)O` (stereo not given), the compound was called inactive.

As for `COC(=O)[C@H](Cc1ccccc1)NC(=O)[C@@H](N)CC(=O)O` (H-Asp-Phe-OMe), the compound was classed as inactive.

For `O=C1c2ccccc2-c2n[nH]c3cccc1c23`, the compound was called inactive.

As for `C=C(c1ccc(C(=O)O)cc1)c1cc2c(cc1C)C(C)(C)CCC2(C)C`, the compound was called inactive.

As for `CCCc1cc(=O)[nH]c(=S)[nH]1`, the call was inactive.

On to `COCCCOc1ccnc(CS(=O)c2nc3ccccc3[nH]2)c1C` (stereo not given), for which the compound was called inactive.

For the compound `COc1cc2c(cc1OC)C1CC(=O)C(CC(C)C)CN1CC2` (stereo not given), the result was inactive.

In the case of `CCCCCCCCCCCCCCCCCCCCCCO`, the outcome was inactive.

`N=C(N=C(N)N)N1CCOCC1`: the call was inactive.

Consider `CN(C)C(=O)COC(=O)Cc1ccc(OC(=O)c2ccc(N=C(N)N)cc2)cc1`, for which the result was inactive.

Regarding `Cc1ccc(NC(=O)c2ccc(CN3CCN(C)CC3)cc2)cc1Nc1nccc(-c2cccnc2)n1`, the outcome was inactive.
